Data as given in PubChem BioAssay (NCI).
About 79,000 compounds went through this panel and 15% of them were active in at least one assay; those are over-represented in the sample as a whole. Activity calls are given as the source filed them. Cut-off read from the data, not from the text of the source: active = growth inhibition above about 70%; inactive = the rest.

Tests used:
[1] = NCI Yeast Anticancer Drug Screen. Data for the wt1 strain (AID 149);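 note: 0% = growth of vehicle-treated wt1 cultures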; details: S. cerevisiae wt1 strain (SPY 50644) growth inhibition, hits give high values
How it was run: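 wt1 strain grown with compound or vehicle; inhibition taken from the growth difference.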

[2] = NCI Yeast Anticancer Drug Screen. Data for the rad50EPP+ strain (AID 151);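 note: 0% = growth of vehicle-treated control cultures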; details: S. cerevisiae rad50 mutant strain, hits give high values
How it was run: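 Strain rad50EPP+; compound exposure; % growth inhibition vs vehicle.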

[3] = NCI Yeast Anticancer Drug Screen. Data for the mgt1 strain (AID 153); details: S. cerevisiae mgt1 mutant growth inhibition, hits give high values
How it was run: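 Read-out: yeast growth inhibition vs vehicle control. Strain mgt1, drawn from a panel altered in DNA damage repair or cell cycle control.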

[4] = NCI Yeast Anticancer Drug Screen. Data for the mec2-1 strain (AID 157); details: S. cerevisiae mec2-1 strain, hits give high values
How it was run: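 Cells of the genetically defined mec2-1 yeast strain are incubated with test compound. Inhibition of growth is calculated against vehicle-treated controls.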

[5] = NCI Yeast Anticancer Drug Screen. Data for the rad14 strain (AID 159);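 note: 0% = growth of vehicle-treated control cultures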; details: S. cerevisiae rad14 strain growth inhibition, hits give high values
How it was run: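 DNA repair-defective yeast, compound-exposed; % growth inhibition derived by comparison with vehicle-treated controls.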

[6] = NCI Yeast Anticancer Drug Screen. Data for the sgs1 mgt1 strain (AID 161);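 note: 0% = growth of cultures given vehicle only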; details: S. cerevisiae sgs1 mgt1 strain, hits give high values
How it was run: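 Genetically altered yeast, compound exposure, growth inhibition relative to vehicle.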

[7] = NCI Yeast Anticancer Drug Screen. Data for the CLN2oe strain (AID 163);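 note: 0% = growth of vehicle-only control cultures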; details: S. cerevisiae CLN2oe strain, hits give high values
How it was run: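 Strain altered in cell-cycle control, incubated with compound; growth compared to solvent-treated controls.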

[8] = NCI Yeast Anticancer Drug Screen. Data for the cln2 rad14 strain (AID 165);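 note: 0% = growth equal to vehicle treated cultures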; details: S. cerevisiae cln2 rad14 strain, hits give high values
How it was run: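 The screen exposed genetically defined yeast (cln2 rad14) to test compounds and scored growth inhibition relative to vehicle-treated controls.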

[9] = NCI Yeast Anticancer Drug Screen. Data for the bub3 strain (AID 167); details: S. cerevisiae bub3 mutant strain, hits give high values
How it was run: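 In this screen, a yeast mutant lacking normal mitotic checkpoint function is challenged with compound. Relative growth versus vehicle gives the inhibition value.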

[10] = NCI Yeast Anticancer Drug Screen. Data for the wt2 strain (AID 169);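 note: 0% = growth of vehicle-treated yeast cultures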; details: S. cerevisiae wt2 strain growth inhibition, hits give high values
How it was run: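 Steps: yeast strain treated with compound; growth recorded; inhibition calculated relative to cultures given vehicle alone.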

[11] = NCI Yeast Anticancer Drug Screen. Data for the mlh1 strain (AID 171);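 note: 0% = growth of vehicle-treated control cultures of the same strain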; details: S. cerevisiae mlh1 strain growth inhibition, hits give high values
How it was run: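 Yeast screen: mutant strain plus compound, growth scored against vehicle control wells.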

[12] = NCI Yeast Anticancer Drug Screen. Data for the sgs1 strain (AID 173);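 note: 0% = growth of vehicle-only control cultures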; details: S. cerevisiae sgs1 mutant, hits give high values
How it was run: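 Inhibition of yeast growth served as the measure. The mutant strain was treated with each compound, and growth was normalised to cultures receiving vehicle alone.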

[13] = NCI Yeast Anticancer Drug Screen. Data for the mlh1 rad18 strain (AID 175); details: S. cerevisiae mlh1 rad18 strain growth inhibition, hits give high values
How it was run: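 Compound-treated yeast growth, normalised to vehicle controls. Strain bears defined DNA repair mutations.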

[14] = NCI Yeast Anticancer Drug Screen. Data for the rad18 strain (AID 177); details: S. cerevisiae rad18 mutant growth inhibition, hits give high values
How it was run: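 Inhibition values reflect reduced yeast growth compared with vehicle-treated controls, using a strain engineered with a DNA damage repair defect.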

[15] = NCI Yeast Anticancer Drug Screen. Data for the rad50 strain (AID 155);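 note: 0% = growth of vehicle-only cultures of the same strain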; details: S. cerevisiae rad50 strain growth inhibition, hits give high values
How it was run: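 DNA repair mutant yeast, compound exposure, growth read-out; inhibition is taken relative to vehicle.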

[16] = at 5.0 µM (retest, dose inferred, filed as 0.5)
[17] = at 50.0 µM (retest, dose inferred, filed as 5.0)

Measured: growth inhibition

NCCOc1ccc(/C(=C(/Cl)c2ccccc2)c2ccccc2)cc1
active: [1]; at 33.0 µM 98% | [1]; at 100.0 µM 97% | [2]; at 33.0 µM 97% | [2]; at 100.0 µM 96% | [3]; at 33.0 µM 98% | [3]; at 100.0 µM 96% | [4]; at 33.0 µM 98% | [4]; [17] 99% | [4]; at 50.0 µM 93.8% | [4]; at 100.0 µM 97% | [5]; at 11.0 µM 72% | [5]; at 33.0 µM 98% | [5]; at 100.0 µM 96% | [6]; [17] 98% | [6]; at 50.0 µM 92.7% | [7]; at 33.0 µM 98% | [7]; at 100.0 µM 96% | [8]; [17] 98% | [8]; at 50.0 µM 92.2% | [9]; at 33.0 µM 99% | [9]; [17] 98% | [9]; at 50.0 µM 91.8% | [9]; at 100.0 µM 96% | [10]; at 33.0 µM 98% | [10]; at 100.0 µM 97% | [11]; at 33.0 µM 99% | [11]; at 100.0 µM 97% | [12]; at 33.0 µM 99% | [12]; at 100.0 µM 97% | [13]; [17] 98% | [13]; at 50.0 µM 88.7% | [14]; at 33.0 µM 99% | [14]; at 100.0 µM 97%
inactive: [1]; at 1.2 µM 1% | [1]; at 3.7 µM -4% | [1]; at 11.0 µM 5% | [2]; at 1.2 µM 0% | [2]; at 3.7 µM 9% | [2]; at 11.0 µM 15% | [3]; at 1.2 µM -6% | [3]; at 3.7 µM -7% | [3]; at 11.0 µM 13% | [4]; at 1.2 µM -5% | [4]; at 3.7 µM -17% | [4]; [16] 7% | [4]; at 11.0 µM 11% | [5]; at 1.2 µM -16% | [5]; at 3.7 µM -18% | [6]; [16] 7% | [7]; at 1.2 µM 18% | [7]; at 3.7 µM 12% | [7]; at 11.0 µM 36% | [8]; [16] 37% | [9]; at 1.2 µM 0% | [9]; at 3.7 µM -35% | [9]; [16] -11% | [9]; at 11.0 µM 14% | [10]; at 1.2 µM -4% | [10]; at 3.7 µM 0% | [10]; at 11.0 µM 2% | [11]; at 1.2 µM 18% | [11]; at 3.7 µM 10% | [11]; at 11.0 µM 34% | [12]; at 1.2 µM 26% | [12]; at 3.7 µM 23% | [12]; at 11.0 µM 55% | [13]; [16] -1% | [14]; at 1.2 µM 16% | [14]; at 3.7 µM 29% | [14]; at 11.0 µM 30%

COc1ccc2cc(C(C)C(=O)N3CCOC3=O)ccc2c1 (stereo unspecified)
inactive: [1]; at 1.2 µM -34% | [1]; at 3.7 µM -34% | [1]; at 11.0 µM -29% | [1]; at 33.0 µM -31% | [1]; at 100.0 µM -22% | [2]; at 1.2 µM 5% | [2]; at 3.7 µM 5% | [2]; at 11.0 µM 7% | [2]; at 33.0 µM 9% | [2]; at 100.0 µM 22% | [3]; at 1.2 µM 5% | [3]; at 3.7 µM 6% | [3]; at 11.0 µM 7% | [3]; at 33.0 µM 21% | [3]; at 100.0 µM 45% | [15]; at 1.2 µM 21% | [15]; at 3.7 µM 24% | [15]; [16] -14% | [15]; at 11.0 µM 15% | [15]; at 33.0 µM 23% | [15]; [17] 27% | [15]; at 50.0 µM 60.6% | [15]; at 100.0 µM 50% | [4]; at 1.2 µM -21% | [4]; at 3.7 µM -28% | [4]; [16] -11% | [4]; at 11.0 µM -27% | [4]; at 33.0 µM -19% | [4]; [17] 9% | [4]; at 50.0 µM 23.9% | [4]; at 100.0 µM 11% | [5]; at 1.2 µM -18% | [5]; at 3.7 µM -20% | [5]; at 11.0 µM -22% | [5]; at 33.0 µM -17% | [5]; at 100.0 µM 50% | [6]; [16] 7% | [6]; [17] 37% | [6]; at 50.0 µM 57.1% | [7]; at 1.2 µM 11% | [7]; at 3.7 µM 5% | [7]; at 11.0 µM -3% | [7]; at 33.0 µM -6% | [7]; at 100.0 µM 11% | [8]; [16] 16% | [8]; [17] 17% | [8]; at 50.0 µM 24.7% | [9]; at 1.2 µM 29% | [9]; at 3.7 µM 25% | [9]; [16] -15% | [9]; at 11.0 µM 24% | [9]; at 33.0 µM 21% | [9]; at 50.0 µM 29.2% | [9]; at 100.0 µM 40% | [10]; at 1.2 µM -41% | [10]; at 3.7 µM -41% | [10]; at 11.0 µM -34% | [10]; at 33.0 µM -28% | [10]; at 100.0 µM -7% | [11]; at 1.2 µM 21% | [11]; at 3.7 µM 10% | [11]; at 11.0 µM 11% | [11]; at 33.0 µM 21% | [11]; at 100.0 µM 64% | [12]; at 1.2 µM -2% | [12]; at 3.7 µM -12% | [12]; at 11.0 µM -2% | [12]; at 33.0 µM 3% | [12]; at 100.0 µM 27% | [13]; [16] -28% | [13]; at 50.0 µM 44.1% | [14]; at 1.2 µM 13% | [14]; at 3.7 µM 10% | [14]; at 11.0 µM 9% | [14]; at 33.0 µM 4% | [14]; at 100.0 µM 21%
active: [9]; [17] 75% | [13]; [17] 78%

BrC1C2CCC3OC3C12 (stereo unspecified)
inactive: [1]; at 1.2 µM 0% | [1]; at 3.7 µM 1% | [2]; at 1.2 µM 9% | [2]; at 3.7 µM 27% | [3]; at 1.2 µM 2% | [3]; at 3.7 µM 3% | [15]; at 1.2 µM 3% | [15]; at 3.7 µM 7% | [15]; [16] 41% | [4]; at 1.2 µM 0% | [4]; at 3.7 µM 5% | [4]; [16] 28% | [5]; at 1.2 µM 0% | [5]; at 3.7 µM 3% | [6]; [16] 65% | [7]; at 1.2 µM 2% | [7]; at 3.7 µM -3% | [7]; at 11.0 µM 53% | [8]; [16] 8% | [9]; at 1.2 µM -4% | [9]; at 3.7 µM -5% | [9]; [16] 2% | [9]; at 11.0 µM 42% | [10]; at 1.2 µM -1% | [10]; at 3.7 µM 2% | [11]; at 1.2 µM -1% | [11]; at 3.7 µM 4% | [12]; at 1.2 µM -1% | [12]; at 3.7 µM 11% | [14]; at 1.2 µM 1% | [14]; at 3.7 µM 7%
active: [1]; at 11.0 µM 96% | [1]; at 33.0 µM 98% | [1]; at 100.0 µM 99% | [2]; at 11.0 µM 70% | [2]; at 33.0 µM 89% | [2]; at 100.0 µM 96% | [3]; at 11.0 µM 77% | [3]; at 33.0 µM 99% | [3]; at 100.0 µM 99% | [15]; at 11.0 µM 92% | [15]; at 33.0 µM 97% | [15]; [17] 99% | [15]; at 50.0 µM 99.5% | [15]; at 100.0 µM 98% | [4]; at 11.0 µM 93% | [4]; at 33.0 µM 99% | [4]; [17] 100% | [4]; at 50.0 µM 99.7% | [4]; at 100.0 µM 99% | [5]; at 11.0 µM 98% | [5]; at 33.0 µM 99% | [5]; at 100.0 µM 99% | [6]; [17] 100% | [6]; at 50.0 µM 99.5% | [7]; at 33.0 µM 99% | [7]; at 100.0 µM 99% | [8]; [17] 99% | [8]; at 50.0 µM 99% | [9]; at 33.0 µM 99% | [9]; [17] 100% | [9]; at 50.0 µM 99.3% | [9]; at 100.0 µM 99% | [10]; at 11.0 µM 98% | [10]; at 33.0 µM 99% | [10]; at 100.0 µM 99% | [11]; at 11.0 µM 86% | [11]; at 33.0 µM 99% | [11]; at 100.0 µM 99% | [12]; at 11.0 µM 98% | [12]; at 33.0 µM 99% | [12]; at 100.0 µM 99% | [13]; [16] 74% | [13]; [17] 99% | [13]; at 50.0 µM 99.5% | [14]; at 11.0 µM 95% | [14]; at 33.0 µM 98% | [14]; at 100.0 µM 99%
